About 79,000 compounds went through this panel and 15% of them were active in at least one assay; those are over-represented in the sample as a whole. Values without a mark were called inactive. Active and inactive are the calls of the source. No stated cut-off is given here; in the data, active means growth inhibition above about 70%; inactive means the rest.
Key:
[1] = NCI Yeast Anticancer Drug Screen. Data for the rad50 strain (AID 155);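 further: 0% = growth of vehicle-only cultures of the same strain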; conditions: S. cerevisiae rad50 strain growth inhibition; at 50.0 µM; stronger effect = higher value
Outline: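 Cells are treated with compound, grown, and their growth is then scored against vehicle-only cultures of the same repair-deficient yeast strain.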

[2] = NCI Yeast Anticancer Drug Screen. Data for the mec2-1 strain (AID 157); conditions: S. cerevisiae mec2-1 strain, at 50.0 µM, stronger effect = higher value
Outline: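 mec2-1 yeast strain, carrying an alteration in DNA damage repair or cell cycle control, was exposed to compounds; growth inhibition was measured relative to vehicle-treated controls.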

[3] = NCI Yeast Anticancer Drug Screen. Data for the sgs1 mgt1 strain (AID 161);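 further: 0% = growth of cultures given vehicle only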; conditions: S. cerevisiae sgs1 mgt1 strain, at 50.0 µM, stronger effect = higher value
Outline: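 Growth of a repair-deficient yeast mutant was monitored after compound treatment and expressed as inhibition relative to vehicle-treated cultures.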

[4] = NCI Yeast Anticancer Drug Screen. Data for the cln2 rad14 strain (AID 165);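 further: 0% = growth equal to vehicle treated cultures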; conditions: S. cerevisiae cln2 rad14 strain, at 50.0 µM, stronger effect = higher value
Outline: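 Yeast carrying cln2 and rad14 alterations (cell cycle control and DNA damage repair) were exposed to compounds. Growth inhibition was measured against vehicle-treated controls.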

[5] = NCI Yeast Anticancer Drug Screen. Data for the bub3 strain (AID 167); conditions: S. cerevisiae bub3 mutant strain, at 50.0 µM, stronger effect = higher value
Outline: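 Part of a panel of yeast mutants defective in DNA damage repair or cell cycle regulation. Each strain is grown with compound, and inhibition is calculated relative to solvent-treated cultures.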

[6] = NCI Yeast Anticancer Drug Screen. Data for the mlh1 rad18 strain (AID 175); conditions: S. cerevisiae mlh1 rad18 strain growth inhibition; at 50.0 µM; stronger effect = higher value
Outline: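 Growth inhibition of the yeast strain was measured after compound exposure and expressed relative to vehicle-treated controls. The strain carries defined defects in DNA damage repair.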

Molecule `CC(C)CC(=O)c1ccccn1` has a growth inhibition [1] of -10.1%, a growth inhibition [2] of -30.9% and a growth inhibition [3] of -16.1%. For the same molecule, the growth inhibition [4] was 7.95%, the growth inhibition [5] was -19% and the growth inhibition [6] was -0.35%.
In the case of `NC(=O)C1C=CN(Cc2ccccc2)C=C1`, the growth inhibition [1] is reported as -5.2%, the growth inhibition [2] is reported as 7.45% and the growth inhibition [3] is reported as -0.65%. The growth inhibition [4] was -12.8%, the growth inhibition [5] was 23.4% and the growth inhibition [6] was 7.3%.
Molecule `N#Cc1c(N)nc2c(c(-c3ccc(Cl)cc3)nn2-c2ccccc2)c1C#N` has a growth inhibition [1] of -2.45%, a growth inhibition [2] of -17.4% and a growth inhibition [3] of -34.8%. The growth inhibition [4] was 11.1%, the growth inhibition [5] was -23.9% and the growth inhibition [6] was 6.1%.
`O=C(CN1C(=O)c2ccccc2C1=O)OC1C=CCCC1` (stereo not drawn) showed a growth inhibition [1] of 12.2%, a growth inhibition [2] of 0.65% and a growth inhibition [3] of 1.5%. For the same molecule, the growth inhibition [4] was 18.7%, the growth inhibition [5] was 9.6% and the growth inhibition [6] was 10.3%.
For `CNc1ccc(Cl)cc1S(=O)(=O)c1ccccc1[N+](=O)[O-]`, the growth inhibition [1] was 3.2%, the growth inhibition [2] was 16.4% and the growth inhibition [3] was 24.8%. It also gave a growth inhibition [4] of 23.3%, a growth inhibition [5] of 5.65% and a growth inhibition [6] of -7.05%.
`[B-][N+]1(C)CC[N+]([B-])(C)CC1` (stereo not drawn) showed a growth inhibition [1] of -0.6%, a growth inhibition [2] of 5.8% and a growth inhibition [3] of -7%. It also gave a growth inhibition [4] of 16.1%, a growth inhibition [5] of -5.65% and a growth inhibition [6] of -11.6%.
Molecule `O=C(Nc1ccc(Cl)cc1)OCc1ccco1` has a growth inhibition [1] of 2.2%, a growth inhibition [2] of 24.1% and a growth inhibition [3] of 24.4%. The growth inhibition [4] was -12.4%, the growth inhibition [5] was 17.8% and the growth inhibition [6] was 16.8%.
With `COc1ccc(Cl)cc1NC(=O)Oc1cc2ccccc2cc1C(=O)Nc1ccccc1` the growth inhibition [1] was -9.4%, the growth inhibition [2] was -8.05% and the growth inhibition [3] was -21.4%. For the same molecule, the growth inhibition [4] was -25.1%, the growth inhibition [5] was -3.25% and the growth inhibition [6] was -13.8%.
`ClCC1CCN(Cc2ccccc2)CC1` showed a growth inhibition [1] of -4.5%, a growth inhibition [2] of 13.9% and a growth inhibition [3] of 6.7%. For the same molecule, the growth inhibition [4] was -17.4%, the growth inhibition [5] was -10.5% and the growth inhibition [6] was 6.9%.
With `CC1[C@@H]2CC=C3[C@H]4CCC5Cc6nc7c(nc6C[C@@]5(C)C4CC(=O)[C@]32CO[C@]12OC(C)(C)CC2O)CC1CC[C@@H]2C3=C[C@H]4O[C@@]5(O[C@@](C)(CO)C[C@@H]5O)C(C)[C@@]4(O)[C@]3(C)[C@@H](O)CC2[C@]1(C)C7` (stereo partly drawn) the growth inhibition [1] was 37.5%, the growth inhibition [2] was 40.9% and the growth inhibition [3] was 90.7% (active). It also gave a growth inhibition [4] of 57.2%, a growth inhibition [5] of 47% and a growth inhibition [6] of 40.1%.
Molecule `CSc1ccc(C(=C=C=C(c2ccc(SC)s2)c2ccc(SC)s2)c2ccc(SC)s2)s1` has a growth inhibition [1] of 38.7%, a growth inhibition [2] of -19.8% and a growth inhibition [3] of 2.85%. It also gave a growth inhibition [4] of -24.2%, a growth inhibition [5] of -31.9% and a growth inhibition [6] of -2.1%.
Work on `O=[N+]([O-])c1cccc(OCC2CO2)c1` (stereo not drawn) yielded a growth inhibition [1] of 9%, a growth inhibition [2] of -23.8% and a growth inhibition [3] of -0.75%. For the same molecule, the growth inhibition [4] was -13.2%, the growth inhibition [5] was -2.1% and the growth inhibition [6] was 34.5%.
For `CC(=O)N=Cc1ccccc1O`, the growth inhibition [1] was -27.8%, the growth inhibition [2] was -16% and the growth inhibition [3] was -50.2%. For the same molecule, the growth inhibition [4] was -77.7%, the growth inhibition [5] was -34.5% and the growth inhibition [6] was -20.7%.
Work on `CC(=O)/C(N=Nc1ccc(S(=O)(=O)c2ccc(N=N/C(C(C)=O)=C(/C)O)cc2)cc1)=C(\C)O` yielded a growth inhibition [1] of -27.2%, a growth inhibition [2] of -20.4% and a growth inhibition [3] of -9.8%. The growth inhibition [4] was 0.15%, the growth inhibition [5] was -20.6% and the growth inhibition [6] was -14.9%.
With `c1ccc(N=C(C(=Nc2ccccc2)c2ccccc2)c2ccccc2)cc1` the growth inhibition [1] was 4.7%, the growth inhibition [2] was 13.6% and the growth inhibition [3] was 3.65%. The growth inhibition [4] was -67.8%, the growth inhibition [5] was 4.65% and the growth inhibition [6] was -9.05%.
With `O=C1C=CC(=O)N1Cc1ccco1` the growth inhibition [1] was -3.7%, the growth inhibition [2] was -16.8% and the growth inhibition [3] was 5.9%. It also gave a growth inhibition [4] of 8.5%, a growth inhibition [5] of 10.1% and a growth inhibition [6] of -16.6%.
In the case of `CC(=O)c1ccc(N=C2C(=O)Nc3ccccc32)cc1`, the growth inhibition [1] is reported as 28.9%, the growth inhibition [2] is reported as 15.8% and the growth inhibition [3] is reported as 10.4%. The growth inhibition [4] was 19.8%, the growth inhibition [5] was 9% and the growth inhibition [6] was 25.8%.
Molecule `COC1C(OC(N)=O)C(O)C(Oc2ccc3c(O)c(NC(=O)c4ccc(O)c(CC=C(C)C)c4)c(=O)oc3c2C)OC1(C)C` (stereo not drawn) has a growth inhibition [1] of 7.2%, a growth inhibition [2] of -23.4% and a growth inhibition [3] of 1.7%. The growth inhibition [4] was -6.1%, the growth inhibition [5] was 9.1% and the growth inhibition [6] was 26.4%.
With `O=C(O)c1cc(-c2cccs2)c(C(=O)O)s1` the growth inhibition [1] was -4.2%, the growth inhibition [2] was 5.35% and the growth inhibition [3] was -18.2%. It also gave a growth inhibition [4] of -19.1%, a growth inhibition [5] of -11.1% and a growth inhibition [6] of 2.1%.
For `Cc1nc(Cl)nc2c1C(=O)Nc1ccccc1N2`, the growth inhibition [1] was 27.2%, the growth inhibition [2] was 14.4% and the growth inhibition [3] was 0%. The growth inhibition [4] was 2.95%, the growth inhibition [5] was 28.1% and the growth inhibition [6] was 15.9%.
Molecule `Cc1cn(CCCSCC2OC3OC4C(CO)OC(OC5C(CO)OC(OC6C(CO)OC(OC7C(CO)OC(OC8C(CO)OC(OC9C(CO)OC(OC2C(O)C3O)C(O)C9O)C(O)C8O)C(O)C7O)C(O)C6O)C(O)C5O)C(O)C4O)c(=O)[nH]c1=O` (stereo not drawn) has a growth inhibition [1] of -21.6%, a growth inhibition [2] of -9.35% and a growth inhibition [3] of -18.4%. The growth inhibition [4] was 0%, the growth inhibition [5] was -1.85% and the growth inhibition [6] was -14.2%.
`O=S1C2CCC(Br)C1CCC2Br` (stereo not drawn) gave a growth inhibition [1] of 7.95%, a growth inhibition [2] of -6.15% and a growth inhibition [3] of 23.1%. It also gave a growth inhibition [4] of -5.35%, a growth inhibition [5] of 5.5% and a growth inhibition [6] of 12.4%.
Molecule `CCC1(O)CC2C3C(C(=O)OC)=C4Nc5ccccc5C45CCN(C31)C25` (stereo not drawn) has a growth inhibition [1] of 6.2%, a growth inhibition [2] of -6.3% and a growth inhibition [3] of 3.35%. It also gave a growth inhibition [4] of 11.8%, a growth inhibition [5] of 1.9% and a growth inhibition [6] of -2.1%.
`O=C1c2cc3c(cc2CC1Cc1ccc2c(c1)CCC2)CCC3` (stereo not drawn) gave a growth inhibition [1] of -28.8%, a growth inhibition [2] of -23.8% and a growth inhibition [3] of -33.2%. It also gave a growth inhibition [4] of -34%, a growth inhibition [5] of -20.5% and a growth inhibition [6] of -33.1%.
With `c1ccc([P+](CC[P+](c2ccccc2)(c2ccccc2)c2ccccc2)(c2ccccc2)c2ccccc2)cc1` the growth inhibition [1] was -11.7%, the growth inhibition [2] was -15.6% and the growth inhibition [3] was -1.45%. For the same molecule, the growth inhibition [4] was -31.8%, the growth inhibition [5] was -12.4% and the growth inhibition [6] was -16.4%.
In the case of `Cn1nc2ccc3nccc(NCCNCCO)c3c2n1`, the growth inhibition [1] is reported as -3.65%, the growth inhibition [2] is reported as -8.8% and the growth inhibition [3] is reported as -4.65%. For the same molecule, the growth inhibition [4] was 7.4%, the growth inhibition [5] was -4.8% and the growth inhibition [6] was -9.65%.
Molecule `O=C(O)CNC(=S)SCc1ccccc1` has a growth inhibition [1] of 10%, a growth inhibition [2] of -11.9% and a growth inhibition [3] of -11.1%. The growth inhibition [4] was -35.8%, the growth inhibition [5] was 11.2% and the growth inhibition [6] was 10.8%.
In the case of `CC1(C)OC2(CC1C1(C)C=CC(=O)O1)CC1(O)C(CCC34CC13C(=O)OC4c1ccoc1)O2` (stereo not drawn), the growth inhibition [1] is reported as 17%, the growth inhibition [2] is reported as 4.25% and the growth inhibition [3] is reported as -10.3%. It also gave a growth inhibition [4] of 24.7%, a growth inhibition [5] of 14.9% and a growth inhibition [6] of 16.8%.
`CCCCCCCCCCOc1ccc(C=NC/C=C/c2ccc(CC)cc2)cc1` gave a growth inhibition [1] of -19.4%, a growth inhibition [2] of -13.8% and a growth inhibition [3] of -13.7%. It also gave a growth inhibition [4] of -50.8%, a growth inhibition [5] of -1.2% and a growth inhibition [6] of -23.4%.
In the case of `Cc1nc2c(N)cc(Cl)cc2[nH]1`, the growth inhibition [1] is reported as 13.2%, the growth inhibition [2] is reported as 13.3% and the growth inhibition [3] is reported as 19.6%. For the same molecule, the growth inhibition [4] was 8.25%, the growth inhibition [5] was -7.3% and the growth inhibition [6] was 7.75%.
Molecule `CC(C)OC(CCC#N)c1ccccc1` (stereo not drawn) has a growth inhibition [1] of -20.1%, a growth inhibition [2] of -48.6% and a growth inhibition [3] of -33.3%. The growth inhibition [4] was -8.3%, the growth inhibition [5] was -32.9% and the growth inhibition [6] was -34.1%.
Molecule `CC(=O)Nc1ccc([N+](=O)[O-])cc1Cl` has a growth inhibition [1] of 27.6%, a growth inhibition [2] of 16.9% and a growth inhibition [3] of 16.8%. For the same molecule, the growth inhibition [4] was -3.15%, the growth inhibition [5] was 5.1% and the growth inhibition [6] was 26.4%.
Molecule `Cc1cc2nc(C(C)(C)O)[nH]c2cc1C` has a growth inhibition [1] of 0.2%, a growth inhibition [2] of -4.8% and a growth inhibition [3] of 2.8%. For the same molecule, the growth inhibition [4] was 8.2%, the growth inhibition [5] was 1.6% and the growth inhibition [6] was 13.2%.
In the case of `CC(=O)N(C(C)=O)C1=C(c2ccccc2)C(=O)c2ccccc21`, the growth inhibition [1] is reported as 13.2%, the growth inhibition [2] is reported as 22.2% and the growth inhibition [3] is reported as 14%. For the same molecule, the growth inhibition [4] was -0.75% and the growth inhibition [6] was 40.1%.
`CC(CN1CCCC1)(Oc1ccccc1)C(=O)c1ccccc1` (stereo not drawn) gave a growth inhibition [1] of 16.6%, a growth inhibition [2] of -0.45% and a growth inhibition [3] of 15.1%. The growth inhibition [4] was 7.8% and the growth inhibition [6] was 2.45%.
Work on `CC(=O)Oc1ccc(OC(C)=O)c2c(OC(C)=O)ccc(OC(C)=O)c12` yielded a growth inhibition [1] of 0.45%, a growth inhibition [2] of 2.15% and a growth inhibition [3] of 1.55%. It also gave a growth inhibition [4] of -10.3% and a growth inhibition [6] of -6.8%.

Reference: PubChem BioAssay (NCI)
